Assay [1] in a line: compounds binding Alexa647 anti-His antibody – biochemical, small-molecule microarray, 635 nm fluorescence, artefact control for SMM control protein annotation, primary screen (AID 1128).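 Also: score merges feature fluorescence with signal-to-noise for each printed compound spot.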 The settings on record: higher = more signal.
The subject of assay [2] is Human papillomavirus type 1a E7 protein (residues 1-88). The experiment in a line: HPV1a E7 small-molecule binders, primary screen, biochemical, small-molecule microarray, residues 1-88, 635 nm (AID 1129). The note with it: small-molecule microarray binding, fluorescence 635 nm; higher = more signal.
Assay [3] deals with Focal adhesion kinase 1 (Homo sapiens) (UniProt Q05397). The assay can be described thus: PTK2 protein binding on printed compound slides – biochemical, small-molecule microarray, 635/667 nm fluorescence, BSA, DTT, primary screen (AID 1130).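 Also: composite of spot emission at 667 nm and signal to noise over triplicate slides.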 The settings on record: 635 nm fluorescence, higher = more signal.
Sequence of Focal adhesion kinase 1 (Homo sapiens) (Q05397 whole entry, looked up): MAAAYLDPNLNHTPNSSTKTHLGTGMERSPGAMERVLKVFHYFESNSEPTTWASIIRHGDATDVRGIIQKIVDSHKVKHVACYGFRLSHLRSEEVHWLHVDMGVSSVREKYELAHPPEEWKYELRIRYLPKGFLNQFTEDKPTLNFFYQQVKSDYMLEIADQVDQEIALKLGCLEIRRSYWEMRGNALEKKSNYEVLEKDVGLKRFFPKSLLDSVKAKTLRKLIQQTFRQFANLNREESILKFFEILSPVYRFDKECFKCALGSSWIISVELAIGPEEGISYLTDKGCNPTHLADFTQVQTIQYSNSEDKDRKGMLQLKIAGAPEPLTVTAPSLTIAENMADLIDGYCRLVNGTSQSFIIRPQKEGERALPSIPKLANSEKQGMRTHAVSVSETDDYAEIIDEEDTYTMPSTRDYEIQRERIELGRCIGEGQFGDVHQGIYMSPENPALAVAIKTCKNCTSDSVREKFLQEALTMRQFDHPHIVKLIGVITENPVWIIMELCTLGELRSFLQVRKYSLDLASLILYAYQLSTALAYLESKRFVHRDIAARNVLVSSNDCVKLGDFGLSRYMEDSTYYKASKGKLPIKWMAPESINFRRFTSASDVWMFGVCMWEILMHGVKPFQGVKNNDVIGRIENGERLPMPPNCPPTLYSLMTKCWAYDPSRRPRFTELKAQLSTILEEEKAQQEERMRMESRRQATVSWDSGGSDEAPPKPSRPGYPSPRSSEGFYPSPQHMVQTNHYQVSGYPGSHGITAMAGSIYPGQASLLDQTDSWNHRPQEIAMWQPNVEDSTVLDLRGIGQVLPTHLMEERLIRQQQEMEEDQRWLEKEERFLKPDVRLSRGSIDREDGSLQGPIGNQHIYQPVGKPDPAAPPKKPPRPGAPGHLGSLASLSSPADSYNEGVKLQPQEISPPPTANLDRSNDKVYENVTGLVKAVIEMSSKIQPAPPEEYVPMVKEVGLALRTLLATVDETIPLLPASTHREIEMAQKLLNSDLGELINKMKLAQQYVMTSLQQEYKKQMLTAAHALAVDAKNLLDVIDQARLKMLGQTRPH
The subject of assay [4] is Fibrinogen (Alexa647-labelled). The experiment in a line: Alexa647-fibrinogen binding to printed small molecules – biochemical, small-molecule microarray, 635/667 nm fluorescence, artefact control for SMM control-protein annotation, profiling panel (AID 1131).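 Also: z-score merges 667 nm fluorescence with per-spot signal-to-noise over triplicate slides.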 The settings on record: fibrinogen-A647 binding fluorescence, higher = more signal.
For assay [5], the target named is Follistatin (Homo sapiens) (UniProt P19883). The assay can be described thus: FST protein binding to printed compounds – biochemical, small-molecule microarray, 635/667 nm fluorescence, primary screen (AID 1132). The settings on record: 635 nm fluorescence, higher = more signal.
Sequence of Follistatin (Homo sapiens) (P19883 whole entry, looked up): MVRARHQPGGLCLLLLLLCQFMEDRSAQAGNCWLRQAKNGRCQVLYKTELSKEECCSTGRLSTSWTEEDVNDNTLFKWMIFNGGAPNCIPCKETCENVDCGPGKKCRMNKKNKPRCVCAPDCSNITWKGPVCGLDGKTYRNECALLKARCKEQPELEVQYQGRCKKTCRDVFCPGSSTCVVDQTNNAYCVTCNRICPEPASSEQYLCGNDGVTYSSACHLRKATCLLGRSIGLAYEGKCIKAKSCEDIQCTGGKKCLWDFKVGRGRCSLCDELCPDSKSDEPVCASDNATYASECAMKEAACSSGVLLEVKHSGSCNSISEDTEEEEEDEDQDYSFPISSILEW
Assay [6] concerns the target Fibroblast growth factor 2 (Homo sapiens) (UniProt P09038). The assay can be described thus: basic fibroblast growth factor binding to printed compounds – biochemical, small-molecule microarray, 635/667 nm fluorescence, primary screen (AID 1133). The settings on record: FGF2, fluorescence 635/667, higher = more signal.
Assay [7] is described as follows: JC-1 mitochondrial potential readout, lung cancer cells – cell-based, A549, JC-1 fluorescence, basal, 24 h, 100 nL, profiling panel (AID 1138).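 Also: A549 lung adenocarcinoma cells under basal conditions with no added stimulus; test concentration not given here.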 The note with it: higher = more signal.
The next assay has as its system Lefty1. The experiment in a line: Lefty1 protein binding to printed compounds – biochemical, small-molecule microarray, 635/667 nm fluorescence, primary screen (AID 1139). The settings on record: fluorescence 635/667, higher = more signal.
The subject of assay [8] is wheat germ agglutinin (Triticum aestivum), Alexa647-labelled. The assay can be described thus: Alexa647-WGA lectin binding to printed small molecules – biochemical, small-molecule microarray, 635/667 nm fluorescence, artefact control for SMM control-protein annotation, profiling panel (AID 1140).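 Also: score merges 667 nm feature emission with signal to noise over triplicate slides.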 The note with it: WGA-A647 binding, 635 nm fluorescence, higher = more signal.

For assay [9], the target named is Luciferin 4-monooxygenase (Photinus pyralis) (UniProt P08659). The experiment in a line: inhibition of purified Photinus pyralis luciferase – biochemical, luminescence, purified enzyme, 2006 set, primary screen (AID 1141).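 Also: cell-free assay with purified firefly luciferase at 100 ng per well in PBS; test concentration not given here.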 The note with it: purified firefly luciferase, SteadyGlo luminescence, 30 min; higher = more signal, called active from +8 up or from −8 down.
Sequence of Luciferin 4-monooxygenase (Photinus pyralis) (P08659 whole entry, looked up): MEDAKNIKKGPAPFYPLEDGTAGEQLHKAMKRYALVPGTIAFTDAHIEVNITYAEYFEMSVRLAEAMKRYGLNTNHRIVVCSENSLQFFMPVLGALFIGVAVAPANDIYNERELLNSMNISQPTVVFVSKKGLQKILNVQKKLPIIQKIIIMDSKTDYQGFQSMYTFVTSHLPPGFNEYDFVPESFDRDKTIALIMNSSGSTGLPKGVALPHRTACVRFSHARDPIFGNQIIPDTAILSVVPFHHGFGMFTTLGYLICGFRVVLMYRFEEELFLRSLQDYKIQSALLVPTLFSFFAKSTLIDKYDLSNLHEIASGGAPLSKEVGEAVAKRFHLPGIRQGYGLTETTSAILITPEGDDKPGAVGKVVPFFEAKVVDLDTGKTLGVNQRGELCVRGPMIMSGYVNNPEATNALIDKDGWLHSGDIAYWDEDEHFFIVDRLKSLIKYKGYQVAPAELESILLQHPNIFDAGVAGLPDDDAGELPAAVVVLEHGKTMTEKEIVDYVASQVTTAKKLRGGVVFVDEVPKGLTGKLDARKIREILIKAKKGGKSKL

From PubChem BioAssay come the findings set out here.

Molecules are shown by their SMILES. The source made the active and inactive calls.

Sequence of Fibroblast growth factor 2 (Homo sapiens) (P09038 whole entry, looked up): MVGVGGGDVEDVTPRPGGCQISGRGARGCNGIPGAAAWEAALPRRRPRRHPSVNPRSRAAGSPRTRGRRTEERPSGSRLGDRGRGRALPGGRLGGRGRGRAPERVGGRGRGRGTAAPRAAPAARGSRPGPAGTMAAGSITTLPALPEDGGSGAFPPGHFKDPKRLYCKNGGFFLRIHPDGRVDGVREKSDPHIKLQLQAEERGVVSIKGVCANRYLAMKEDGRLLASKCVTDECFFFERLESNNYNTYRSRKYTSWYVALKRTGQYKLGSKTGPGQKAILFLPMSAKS

Regarding `CC(=O)NCCCC[C@@H]1NC(=O)[C@H]2C[C@@H](C(=O)NCCCCCC[N+](C)(C)C)[C@@H](c3cccc(OCCO)c3)N2C1=O`, the composite z-score in assay [1] amounted to 0.627; in assay [2], 0.614; in assay [3] it was 0.207; in [4], 0.77; in [5], 1.4; in [6], 1.9. For the same molecule, the composite z-score with Lefty1 worked out at 1.39; in assay [8], 0.656. In addition, the z-score was -1.12 in [7] and 0.692 (inactive) in [9].
For the molecule `COCCOC(=O)N1C(=O)[C@@]2(c3ccccc31)[C@H](C(=O)Nc1nc3ccccc3s1)[C@H]1C(=O)O[C@H](c3ccccc3)[C@H](c3ccccc3)N1[C@@H]2c1ccc(OCCO)cc1`, the composite z-score in assay [1] was 1.8; in assay [2], 1.17; in [3], 0.462; in [4], 0.962; in assay [5] it was 1.33; in [6], 0.826. The composite z-score with Lefty1 stood at 1.33; in assay [8], 0.992. Besides, the z-score was -2.32 in assay [7] and -2.11 (inactive) in [9].
Consider `CN(C)CCCCNC(=O)[C@H]1C[C@H]2C(=O)N[C@@H](Cc3ccccc3)C(=O)N2[C@H]1c1ccc(O)cc1`, for which the composite z-score in [1] was 0.499; in [2] it was 1.16; in assay [3] it was -0.366; in assay [4], 0.986; in [5] it was 1.34; in assay [6], 1.64. For the same molecule, the values for the composite z-score (with Lefty1; in assay [8]) were 1.31 and 1.2, respectively. Also, the z-score in [7] was -0.884; in assay [9], 0.999 (inactive).
`NC(=O)NCC#Cc1ccc2c(c1)[C@]1(C(=O)N2)[C@H](C(=O)N2CCCCCCC2)[C@H]2C(=O)O[C@H](c3ccccc3)[C@H](c3ccccc3)N2[C@@H]1c1ccc(OCCO)cc1`: the composite z-score is -0.132 in [1]; 1.14 in [2]; 0.773 in assay [3]; 0.909 in assay [4]; 1.47 in [5]; 0.649 in [6]. For the same molecule, the composite z-score in the assay with Lefty1 was 1.25; in assay [8], 1.36. Also, the z-score in assay [7] was -1.62; in [9] it was -0.551 (inactive).
For the molecule `CN(C)CCCNC(=O)[C@@]1(Cc2ccccc2I)c2ccccc2C(=O)N(Cc2ccccc2C(F)(F)F)[C@H]1c1ccc(CO)cc1`, the composite z-score in assay [1] was 0.984; in assay [2], 0.794; in assay [3], 0.17; in [4] it was 0.836; in [5], -0.781; in assay [6] it was -1.16. Further, the figures for the composite z-score (in the assay with Lefty1; in assay [8]) were -0.406 and -0.203, respectively. The z-score in assay [7] is 0.117; in assay [9], 0.606 (inactive).
Consider `Cc1ccc([C@H]2C(C(=O)O)=C[C@@H](C)N2S(=O)(=O)c2ccc(C)cc2)cc1`, for which the composite z-score in assay [1] was 1.72; in assay [2], 1.14; in assay [3] it was 1.96; in assay [4], -1.29; in assay [5], -0.742; in [6], -1.16. Also, the composite z-score with Lefty1 was -1.15; in assay [8], 1.32. For the same molecule, the z-score was -0.321 in assay [7] and 0.467 (inactive) in [9].
As to `O=C1C2C=CC(C(O)c3ccc(-c4ccccc4)s3)N(n3cnnc3)C2C(=O)N1Cc1ccccc1` (stereo not given), the composite z-score in assay [1] is 1.46; in [2] it was -0.283; in assay [3], 0.0347; in [4], 0.708; in assay [5], -0.279; in [6] it was -0.625. Also, the composite z-score with Lefty1 is -0.69; in assay [8], 0.525. Moreover, the z-score in [7] is -1.32; in assay [9], 1.77 (inactive).
On to `CN1CCC(CCCO)=CC1c1ccc(CN2CCCC2)cc1` (stereo not given), for which the composite z-score in assay [1] was 0.358; in assay [2], 1.06; in [3], -0.0595; in [4] it was -0.294; in [5] it was 1.42; in assay [6], 1.65. The composite z-score in the assay on Lefty1 was determined as 1.57; in [8], 1.18. Besides, the z-score in assay [7] was 0.0421; in assay [9], 0.536 (inactive).
Take `COCCOC(=O)N1C(=O)[C@@]2(c3cc(C#Cc4ccc(OC)cc4)ccc31)[C@H](C(=O)N1CCN(c3ncccn3)CC1)[C@H]1C(=O)O[C@H](c3ccccc3)[C@H](c3ccccc3)N1[C@@H]2c1ccc(O)cc1`: the composite z-score was 0.136 in assay [1]; 0.64 in assay [2]; 1.2 in [3]; -0.126 in [4]; 0.755 in assay [5]; 0.633 in [6]. Further, the composite z-score worked out at 0.331 with Lefty1 and 0.428 in assay [8]. In addition, the z-score in assay [7] was -0.334; in [9], -0.938 (inactive).
For `C=CCNC(=O)[C@@H]1[C@H]2C(=O)O[C@H](c3ccccc3)[C@H](c3ccccc3)N2[C@H](c2ccc(O)cc2)[C@@]12C(=O)N(C(=O)OCCOC)c1ccccc12`, the composite z-score in assay [1] was 1.92; in [2], 1.21; in assay [3] it was 0.419; in assay [4], 0.945; in assay [5] it was 0.714; in assay [6], -0.145. Moreover, the values for the composite z-score (in the assay with Lefty1; in [8]) were 0.522 and 0.795, respectively. In addition, the z-score is -0.595 in [7] and -0.355 (inactive) in assay [9].
With `O=C1O[C@@H](c2ccccc2)[C@@H](c2ccccc2)N2[C@@H](c3ccc(OCCO)cc3)[C@]3(C(=O)Nc4ccccc43)[C@@H](C(=O)Nc3nc4ccccc4s3)[C@H]12`, the composite z-score in [1] is 2.11; in assay [2], 1.26; in assay [3] it was 0.645; in assay [4], 1; in [5], 1.21; in assay [6], 0.79. Also, the composite z-score in the assay with Lefty1 is 1.28; in [8] it was 0.958. Also, the values for the z-score in assay [7] and in assay [9] were -2.13 and -9.09 (active), respectively.
Regarding `COc1ccc(C(O)C2C=CC3C(=O)N(C)C(=O)C3N2Nc2ccccc2)cc1OCc1ccccc1` (stereo not given), the composite z-score in assay [1] is 1.05; in [2], 1.27; in assay [3], 0.091; in assay [4] it was 1.01; in assay [5], 0.336; in assay [6] it was -0.0667. Besides, the composite z-score in the assay with Lefty1 came out at 0.0084; in [8], 1.34. Further, the z-score in assay [7] is -0.295; in [9], -0.51 (inactive).
Turning to `C=CC[C@@]1(C(=O)N2CCOCC2)N=C(c2ccc(OCCCO)cc2)O[C@@H]1c1ccccc1N=[N+]=[N-]`, the composite z-score in [1] worked out at 1.58; in [2], 1.24; in assay [3] it was 0.304; in assay [4], 0.752; in [5], 1.33; in [6], 1.05. In addition, the figures for the composite z-score (in the assay on Lefty1; in assay [8]) were 0.135 and 1.13, respectively. Besides, the z-score in assay [7] was 0.0318; in assay [9] it was -11.4 (active).
With `COc1ccc(C(O)C2C=CC3C(=O)NC(=O)C3N2Nc2ccccn2)cc1OCc1ccccc1` (stereo not given), the composite z-score was 0.834 in assay [1]; 0.502 in assay [2]; -0.0511 in assay [3]; 0.816 in assay [4]; -0.101 in assay [5]; -1.37 in assay [6]. Further, the composite z-score is -0.168 in the assay with Lefty1 and 0.532 in assay [8]. In addition, the z-score in assay [7] was 1.73; in [9] it was 0.24 (inactive).
With `COc1ccc(CCNC(=O)[C@@]2(Sc3ccc(C)cc3)CC(=O)N(Cc3ccccc3Cl)[C@@H]2c2ccc(CO)cc2I)cc1`, the composite z-score was 2.25 in assay [1]; 0.349 in [2]; -0.0568 in [3]; 0.35 in [4]; 1.03 in assay [5]; 0.664 in [6]. The composite z-score in the assay with Lefty1 was -0.954; in assay [8], 0.593. Further, the z-score was 2.03 in assay [7] and 0.674 (inactive) in assay [9].
Consider `CC(C)N1C(=O)[C@@]2(c3ccc([N+](=O)[O-])cc3)CC(=O)N(CC34CC5CC(CC(C5)C3)C4)[C@@H]2c2ccc(CO)cc21`, for which the composite z-score in assay [1] is -0.193; in [2], -1.05; in assay [3], -0.553; in assay [4] it was -1.1; in assay [5], 0.0163; in assay [6], -0.934. Moreover, the composite z-score in the assay with Lefty1 worked out at 0.0347; in [8], 1.23. In addition, the z-score in [7] is 0.58; in assay [9], -0.322 (inactive).
